Results on 7 compounds are retold here after PubChem BioAssay (NCATS).

Inconclusive results are not listed. Calls of active or inactive are those of the source. Calls follow the shape of the dose curve; as a rule, active = well fitted curve in the direction sought with a large enough effect; inconclusive = small, poorly fitted or top-dose-only effect, or another doubt; inactive = no such curve, though single readings can be large; an effect the other way counts as inactive or inconclusive. Starred links: 1 amine or outer side, 2 acyl side, 3 side chain; linkers in the order of their positions; H or OH if unused. Positions of bridges follow the written chain, without caps; N, C: chain ends. Non-standard residues stand in square brackets, D forms with d. Residues, ends and D or L forms follow the SMILES beside them. Chains are numbered I, II in the order given. Actinocin(9to1) = Cc1c2oc3c(C)ccc(C(=O)[*:1])c3nc-2c(C(=O)[*:2])c(N)c1=O; NMeV = CN[CH](C(=O)O)C(C)C; Sar = CNCC(=O)O

The nature of experiment [1]: qHTS of pediatric cancer cell lines to identify multiple opportunities for drug repurposing: Primary screen for BT-12 cells (AID 1347101). Also: nearly all actives have a fitted effect of over 25% in size. Also: potency is read from the fitted curve at half-maximal effect. A digest of the protocol:
(§1)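 Cells (500-1,000/well) rested 5 h, then received compounds for 48 h; metabolically active cells were measured by CellTiter-Glo luminescence. Final concentrations spanned up to 46 µM (MIPE, 11-point) or 0.59 nM-46 µM (NPC, 8-point) in primary screens, 11-point in follow-ups.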

Experiment [2] is described as follows: qHTS of pediatric cancer cell lines to identify multiple opportunities for drug repurposing: Primary screen for Rh18 cells (AID 1347102). Also: nearly all actives have a fitted effect of over 65% in size. Also: potency is read from the fitted curve at half-maximal effect. A digest of the protocol: as §1
Experiment [3] is described as follows: qHTS of pediatric cancer cell lines to identify multiple opportunities for drug repurposing: Primary screen for OHS-50 cells (AID 1347103). Also: nearly all actives have a fitted effect of over 40% in size. Also: potency is read from the fitted curve at half-maximal effect. A digest of the protocol: as §1
Experiment [4] can be described thus: qHTS of pediatric cancer cell lines to identify multiple opportunities for drug repurposing: Primary screen for RD cells (AID 1347104). Also: nearly all actives have a fitted effect of over 55% in size. Also: potency is read from the fitted curve at half-maximal effect. A digest of the protocol:
(§2)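 Phenotypic viability qHTS, 48 h compound exposure, CellTiter-Glo luminescence read-out; multi-concentration dosing so that potency and efficacy derive directly from the primary screen's curves.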

Experiment [5] in a line: qHTS of pediatric cancer cell lines to identify multiple opportunities for drug repurposing: Primary screen for control Hh wild type fibroblast cells (AID 1347106).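 Also: a drop in luminescence marks cytotoxicity and a rise apparent proliferation; nearly all actives have a fitted effect of over 55% in size.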 Put shortly:
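Viability after 48 h compound treatment at 37C, 500-1,000 cells/well, read as ATP luminescence with CellTiter-Glo. Primary screens used 11-point (MIPE, 0.78 nM-46 µM) or 8-point (NPC, 0.59 nM-46 µM) final concentrations; follow-up screens used 11-point dilutions.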

Experiment [6] in a line: qHTS of pediatric cancer cell lines to identify multiple opportunities for drug repurposing: Primary screen for Rh30 cells (AID 1347107). Also: nearly all actives have a fitted effect of over 75% in size. A digest of the protocol: as §1
A short description of experiment [7]: qHTS of pediatric cancer cell lines to identify multiple opportunities for drug repurposing: Primary screen for Rh41 cells (AID 1347108). Also: nearly all actives have a fitted effect of over 70% in size. Also: potency is read from the fitted curve at half-maximal effect.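 As to activity change, negative = cytotoxic: luminescence drop marks cytotoxic hits.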 A digest of the protocol: as §2
Experiment [8] in a line: qHTS of pediatric cancer cell lines to identify multiple opportunities for drug repurposing: Confirmatory screen for A673 cells (AID 1347110).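 Also: potency is read from the fitted curve at half-maximal effect; cells exposed to compound for 48 h before the viability read; nearly all actives have a fitted effect of over 65% in size.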 A digest of the protocol: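 Cells plated at 500-1,000/well were treated five hours later with multi-point dilutions up to 46 µM final. After two days, CellTiter-Glo was added and luminescence read.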
The nature of experiment [9]: qHTS of pediatric cancer cell lines to identify multiple opportunities for drug repurposing: Confirmatory screen for SK-N-MC cells (AID 1347111).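 Also: potency is read from the fitted curve at half-maximal effect; cells exposed to compound for 48 h before the readout; nearly all actives have a fitted effect of over 70% in size.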 A digest of the protocol: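 Seed 500-1,000 cells/well; rest 5 h at 37 degrees C. Pin-transfer compounds, 11-point titration. Incubate 48 h. Add CellTiter-Glo, 15 min RT, read luminescence.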
Experiment [10] is described as follows: qHTS of pediatric cancer cell lines to identify multiple opportunities for drug repurposing: Confirmatory screen for BT-12 cells (AID 1347112). Also: potency is read from the fitted curve at half-maximal effect; nearly all actives have a fitted effect of over 55% in size. Put shortly:
as §1

Experiment [11] in a line: qHTS of pediatric cancer cell lines to identify multiple opportunities for drug repurposing: Confirmatory screen for LAN-5 cells (AID 1347113). Also: nearly all actives have a fitted effect of over 65% in size. Also: potency is read from the fitted curve at half-maximal effect. A digest of the protocol:
as §1

Experiment [12] can be described thus: qHTS of pediatric cancer cell lines to identify multiple opportunities for drug repurposing: Confirmatory screen for DAOY cells (AID 1347114). Also: potency is read from the fitted curve at half-maximal effect; nearly all actives have a fitted effect of over 65% in size. Put shortly:
(§3)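 Viability measured as metabolically active cells via CellTiter-Glo luminescence following 48 hours of compound exposure, 11-point dilutions in confirmatory testing. 500-1,000 cells/well plated 5 hours before dosing; controls were DMSO and 2.3 µM bortezomib.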

The nature of experiment [13]: qHTS of pediatric cancer cell lines to identify multiple opportunities for drug repurposing: Confirmatory screen for BT-37 cells (AID 1347117). Also: potency is read from the fitted curve at half-maximal effect; nearly all actives have a fitted effect of over 55% in size. To be noted: BT-37 pediatric cancer cells, viability; activity change, negative = cytotoxic: at 45.9 µM (top of the series). A digest of the protocol:
as §1

The nature of experiment [14]: qHTS of pediatric cancer cell lines to identify multiple opportunities for drug repurposing: Confirmatory screen for TC32 cells (AID 1347118). A digest of the protocol: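 qHTS, TC32, 48 h drug treatment, CellTiter-Glo luminescence as a proxy for metabolically active cells; primary top concentration 46 µM (MIPE 11-pt, NPC 8-pt); confirmatory 11-pt.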
Experiment [15] is described as follows: qHTS of pediatric cancer cell lines to identify multiple opportunities for drug repurposing: Confirmatory screen for MG 63 (6-TG R) cells (AID 1347119). A digest of the protocol: as §1
The nature of experiment [16]: qHTS of pediatric cancer cell lines to identify multiple opportunities for drug repurposing: Confirmatory screen for control Hh wild type fibroblast cells (AID 1347121). Also: nearly all actives have a fitted effect of over 70% in size. Also: potency is read from the fitted curve at half-maximal effect. A digest of the protocol: as §1
Experiment [17] can be described thus: qHTS of pediatric cancer cell lines to identify multiple opportunities for drug repurposing: Primary screen for MG 63 (6-TG R) cells (AID 1347105). Also: nearly all actives have a fitted effect of over 50% in size. A digest of the protocol: as §2
Experiment [18] can be described thus: qHTS of pediatric cancer cell lines to identify multiple opportunities for drug repurposing: Confirmatory screen for NB1643 cells (AID 1347109). Also: nearly all actives have a fitted effect of over 45% in size. Also: potency is read from the fitted curve at half-maximal effect. A digest of the protocol:
as §1

Experiment [19] is described as follows: qHTS of pediatric cancer cell lines to identify multiple opportunities for drug repurposing: Confirmatory screen for SJ-GBM2 cells (AID 1347116). Also: nearly all actives have a fitted effect of over 60% in size. Also: potency is read from the fitted curve at half-maximal effect. A digest of the protocol: as §3

Consider `C[C@H](CCC(=O)O)[C@H]1CC[C@H]2[C@@H]3[C@H](O)C[C@@H]4C[C@H](O)CC[C@]4(C)[C@@H]3CC[C@]12C`, for which the Potency result in [1], in [2], in experiment [3], in experiment [4], in [5] and in [6] was “inactive” each time. Besides, the Potency result in experiment [7] is “inactive”.
As to `COc1cc([C@@H]2c3cc4c(cc3[C@H](O)[C@H]3COC(=O)[C@@H]23)OCO4)cc(OC)c1OC`, the Potency is 273 nM (active) in experiment [1]; 172 nM (active) in [3]; 928 nM (active) in [8]; 585 nM (active) in experiment [9]; 1040 nM (active) in [10]; 1040 nM (active) in experiment [11]. In addition, the Potency in [12] is 414 nM (active); in [13], 1170 nM (active); in [14] it was 465 nM (active); in experiment [15] it was 737 nM (active). Also, the Potency result in experiment [2], in [6] and in [16] was “inactive” each time.
Regarding `CN(C)CC[C@H](c1ccc(Cl)cc1)c1ccccn1`, the Potency result in experiment [1], in experiment [2], in [3], in experiment [17], in experiment [5] and in [6] was “inactive” in each case.
For `CC(=O)C1=C(O)C=C2Oc3c(C(C)=O)c(O)c(C)c(O)c3C2(C)C1=O` (stereo unspecified), the Potency in experiment [1] and in experiment [3] was 1720 nM (active) throughout. The Potency result in [2], in experiment [17], in [5], in [6] and in experiment [7] was “inactive” in each case.
Turning to `CNC(=O)c1ccc(Nc2cc(Nc3ccccc3S(=O)(=O)C(C)C)c3cc[nH]c3n2)nc1`, the Potency in experiment [1] is 4850 nM (active); in experiment [2] it was 9350 nM (active); in experiment [3] it was 544 nM (active); in experiment [4], 5900 nM (active); in [7], 5900 nM (active); in experiment [18], 1470 nM (active). Further, the Potency in [8] was 1170 nM (active); in experiment [9] it was 2610 nM (active); in experiment [10] it was 13100 nM (active); in experiment [11], 2930 nM (active); in [12], 5850 nM (active); in [19] it was 10400 nM (active). The Potency is 6570 nM (active) in experiment [13], 1850 nM (active) in experiment [14], 1040 nM (active) in [15] and 13100 nM (active) in [16].
On to `COc1ccc(C[C@@H](C)[C@@H](C)Cc2ccc(OC)c(OC)c2)cc1OC`, for which the Potency in experiment [1] is 863 nM (active); in experiment [3] it was 685 nM (active); in experiment [12], 11700 nM (active); in experiment [15], 9270 nM (active). The Potency result in [2], in [6], in experiment [11] and in experiment [19] was “inactive” throughout.
With `Cc1c2oc3c(C)ccc(C(=O)NC4C(=O)NC(C(C)C)C(=O)N5CCCC5C(=O)N(C)CC(=O)N(C)C(C(C)C)C(=O)OC4C)c3nc-2c(C(=O)NC2C(=O)NC(C(C)C)C(=O)N3CCCC3C(=O)N(C)CC(=O)N(C)C(C(C)C)C(=O)OC2C)c(N)c1=O` (stereo unspecified) (I: TVP[Sar][NMeV] / II: TVP[Sar][NMeV]; ester I:1-I:C, II:1-II:C; linker I:N-II:N via Actinocin(9to1); configuration not given here), the Potency in experiment [1] was 1 nM (active); in experiment [2], 1870 nM (active); in experiment [3], 1 nM (active); in experiment [4], 1 nM (active); in experiment [7], 1 nM (active); in experiment [9], 7.4 nM (active). Also, the Potency in experiment [10] is 29.3 nM (active); in experiment [11], 2.3 nM (active); in experiment [12], 36.9 nM (active); in [13] it was 2.6 nM (active); in experiment [14] it was 16.5 nM (active). Further, the Potency entry in experiment [6], in [18] and in [16] was “inactive” in each case.
